Hits are enriched below; roughly 10% of the tested compounds scored in any of these assays.
CCT chaperon mod – modulators of cytosolic chaperonin (CCT/TRiC) activity; hit rate 0.3% among 360,000; AID 651819; purified chaperonin ATPase assay, HTRF ADP detection, 30 min; activity change, % (concentration not given with the values), hits read low; in the data active = activity change below about -30%
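TRiC at 40 or 20 nM final (batch-dependent) in 30 mM Tris pH 7.4, 100 mM KCl, 5 mM MgCl2, 1 mM DTT, with compound at single 76 uM and 10 uM ATP, 30 min at 37 deg C. ADP detected by HTRF Transcreener, 665/615 ratio.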
Sfp inh – blocks B. subtilis Sfp PPTase activity; Q9F4F7; Biochemical Sfp PPTase activity, qHTS; Potency, µM, for the others: largest response in the series, negative = inhibition, actives largely listed as inhibitors; hit rate 3.5% among 310,000;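 also: the enzyme is Sfp with the accession as filed and its product quenches rhodamine fluorescence; potency is read from the fitted curve at half-maximal effect; 0% = enzyme reaction without inhibitor and -100% = no enzyme wells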
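Fluorescence-quenching assay with 15 nM Sfp, 5 uM rhodamine-CoA and 12.5 uM BHQ-2-labelled ybbR peptide in pH 7.6 Hepes/MgCl2 buffer. Enzyme was pre-incubated with compound for 15 min at room temperature. Rate was taken from the 30-min fluorescence change (525/598 nm).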
PLK1 PBD inh – PLK1 (human) polo-box domain binding inhibition | hit rate 2.8% among 360,000 | P53350 | Plk1 PBD binding of FITC phosphopeptide, fluorescence polarization | Potency, µM, for the others: max response, negative = inhibition, hits mostly inhibitors; also: potency is read from the fitted curve at half-maximal effect; series mostly up to about 57 µM; nearly all actives have a fitted effect of over 65% in size
G9a inh – G9a (human) methyltransferase inhibition. G9a H3K9 monomethylation, AlphaScreen, 2 h. Potency, µM (titrated, usually from 102 µM), for the others: top-dose activity, negative = inhibition, usual class: inhibitors. hit rate 8.8% among 350,000. AID 504332; also: potency is read from the fitted curve at half-maximal effect; nearly all actives have a fitted effect of over 75% in size
Target sequence (Q96KQ7 913-1193 limits assumed): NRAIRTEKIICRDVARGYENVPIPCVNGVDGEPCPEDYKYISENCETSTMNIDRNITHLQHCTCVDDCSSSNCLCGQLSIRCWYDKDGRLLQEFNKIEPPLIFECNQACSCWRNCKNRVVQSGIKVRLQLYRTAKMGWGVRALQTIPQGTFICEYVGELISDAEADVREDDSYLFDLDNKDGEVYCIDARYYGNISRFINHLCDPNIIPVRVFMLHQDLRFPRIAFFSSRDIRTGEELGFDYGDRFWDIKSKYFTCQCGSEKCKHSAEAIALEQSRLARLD
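Signal arises when biotinylated H3K9 peptide, once monomethylated, bridges streptavidin donor and antibody-captured acceptor beads. Enzyme at 20 nM was preincubated 15 min with test compounds; peptide 500 nM and SAM 20 uM then reacted for 2 h.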
VDR inh – inhibitors of human vitamin D receptor; hit rate 0.93% among 400,000; VDR-SRC2-3 peptide fluorescence polarization, 2 h; Potency, µM, without a hit: max response, negative = inhibition, usual class: inhibitors; P11473; also: potency is read from the fitted curve at half-maximal effect
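Fluorescence polarization assay of small-molecule disruption of VDR binding to coregulator peptide SRC2-3. Compounds and controls pin-transferred, then read after 2 h incubation at ambient room temperature.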
Mm-Cpn inhibitor – M. maripaludis TRiC chaperonin inhibition; purified Mm-Cpn ATPase, ADP Transcreener TR-FRET; Potency, µM (titrated, usually from 76.9 µM), inactives show at the highest dose activity, negative = inhibition, actives largely listed as inhibitors; hit rate 0.031% among 330,000; AID 504842; also: potency is read from the fitted curve at half-maximal effect; nearly all actives have a fitted effect of over 80% in size
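Eu-cryptate anti-ADP/ADP-d2 competition gives a ratio inversely related to ADP. Enzyme at 25 nM was pre-exposed to compound for 10 min, then given 10 uM ATP for 30 min, 37°C throughout.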
Starred values were filed as active, the others as inactive; ? = inconclusive; nt = not tested or not shown; [ ] = another dose, or the depositor's remark. Unless noted, calls follow the shape of the dose curve; as a rule, active = well fitted curve in the direction sought with a large enough effect; inconclusive = small, poorly fitted or top-dose-only effect, or another doubt; inactive = no such curve, though single readings can be large; an effect the other way counts as inactive or inconclusive. Unless noted, % is scaled to controls: 0 for no effect and ±100 for the full control effect.

SMILES | CCT chaperon mod | Sfp inh | PLK1 PBD inh | G9a inh | VDR inh | Mm-Cpn inhibitor
COC(=O)N1CCC2(CCCN(c3ccccn3)C2)CC1 | nt | 3% | nt | 6%[12.7 µM] | -6% | nt
Cc1cccc(C(=O)NC(=O)Nc2ccc(-n3nc(C(F)(F)F)cc3C(F)(F)F)cc2)c1 | nt | nt | nt | 1%[59 µM] | 3% | nt
COC(=O)c1ccc(/C=C/C(=O)c2cccc(OC)c2)cc1 | 1 | ? | -18% | -16%[59 µM] | 22µM* | -10%
CCOC(=O)c1ccc(NS(=O)(=O)c2ccc3[nH]c(=O)[nH]c3c2)cc1 | 0 | 22µM* | 12µM* | 11µM* | -19% | 3%
COc1cc(CN2CCN(Cc3ccc(C(F)(F)F)cc3)CC2)cc(OC)c1OC | -1 | 20µM* | -6% | -2%[0.501 µM] | -8% | -2%
Cc1ccc2nc(NC(=O)c3cc(-c4ccco4)nc4ccccc34)sc2c1 | -2 | -2% | -10% | ? | -6% | 1%
N#CC1=C(N)NC(SCc2ccccc2)=C(C#N)C12CCCC2 | 1 | -1% | ? | 79µM* | ? | -2%
S=c1[nH]nc(-c2ccccc2Cl)n1Cc1ccccc1 | -4 | 6% | -19% | 6.3µM* | 5% | 2%
CNC(=O)C1CCC(Cn2c(=O)c3sccc3n(CC(=O)NCc3cccc(OC)c3)c2=O)CC1 (configuration not stated) | nt | nt | nt | 13%[59 µM] | -1% | nt
CCc1cc(=O)n2c([nH]c3ccccc32)c1C#N | 0 | 6% | -1% | 32%[12.7 µM] | 4% | -3%
O=C(Nc1nnc(SCc2cc(=O)n3cc(Cl)ccc3n2)s1)c1cccc(F)c1 | nt | nt | nt | -2%[59 µM] | 10% | nt
CC(Nc1ccccc1N1CCCCC1)C(=O)N1CCc2ccccc21 (configuration not stated) | -2 | 2% | -7% | 40µM* | 4% | -1%
O=C(Cc1ccccc1)Nc1cccc([N+](=O)[O-])c1 | -3 | 23% | -10% | ? | -11% | 0%
Cc1nnc2sc(SCc3ccc(Br)cc3)nn2c1=O | 0 | 13% | -6% | -2% | -1% | -2%
COc1cc(NC(=O)Cn2c(=O)n(Cc3ccccc3Cl)c(=O)c3cc(OC)c(OC)cc32)cc(OC)c1 | nt | nt | nt | 5%[59 µM] | -5% | nt
COC(=O)c1ccc(C2/C(=C(\O)c3ccc4c(c3)OCCO4)C(=O)C(=O)N2CCCN2CCOCC2)cc1 (configuration not stated) | -1 | 9% | -6% | ? | 0% | 0%
CCOc1ccc2nc(NC(=O)Nc3ccccc3)sc2c1 | 1 | 6% | -4% | -20%[59 µM] | 3% | -8%
CCc1nn(CC(=O)Nc2cccc(C(C)=O)c2)c(=O)c2cc3sccc3n12 | nt | nt | nt | ? | -20% | nt
COC(=O)NC(c1ccco1)[C@]1(C(C)=O)CCCC1=O (some centres not stated) | nt | 6% | nt | nt | nt | nt
CCOc1ccccc1NC(=O)Cn1c(=O)n(Cc2ccc(OC)cc2)c(=O)c2oc3ccccc3c21 | nt | nt | nt | -2%[59 µM] | 4% | nt
C=CCC(C)(O)/C=C/c1ccccc1 (configuration not stated) | nt | -6% | nt | nt | -9% | nt
CCCN(CC1CC1)C(=S)NC(=O)c1ccc(S(=O)(=O)N2CCOCC2)cc1 | 2 | -13% | -15% | 28µM* | 13% | -1%
CC1C(=O)N2CCCc3cc(S(=O)(=O)N4CCC(C(N)=O)CC4)cc1c32 (configuration not stated) | -1 | ? | -19% | 13µM* | 16% | 0%
COc1ccccc1N(CC(=O)NCCSc1ccccc1)S(=O)(=O)c1ccc(C)cc1 | nt | nt | nt | -8%[59 µM] | -3% | nt
CC(=O)Nc1cccc(NC(=O)c2ccc(C)c([N+](=O)[O-])c2)c1 | -3 | 7% | -8% | -37% | -6% | 1%
CC(Cc1ccccc1)NC(=O)c1cc([N+](=O)[O-])ccc1Cl (configuration not stated) | 0 | 10% | -12% | 18% | 17% | 1%
COc1ccc(CNC2CCCCC2C)c(OC)c1 (configuration not stated) | 2 | -4% | -2% | 14µM* | -5% | 0%
COc1cc(OC)c2c(-c3ccccc3)cc(=O)oc2c1C(CCN1CCCC(C)C1)c1ccc2c(c1)OCO2 (configuration not stated) | -1 | ? | 4% | -26%[59 µM] | 3% | 1%

From PubChem
